The list is not random: actives were taken first. Their share in the collection is about 4.1%.
AMA1 RON2 block: AMA1-RON2 (P. falciparum) interaction inhibition. AlphaScreen AMA1-biotinylated RON2 peptide binding. Potency, µM (top dose mostly 58.2 µM), for inactives: at the top dose activity change, negative = inhibition, actives largely listed as inhibitors. 360,000 tested, 0.2% active;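 note: 0% = vehicle wells and -100% = peptide control; nearly all actives have a fitted effect of over 45% in size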
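AMA1 (3D7) with his tag at 25 nM final met compounds first, then biotinylated RON2 peptide at 25 nM; detection used donor plus acceptor beads, 10 µg/mL apiece, read by AlphaScreen after 30 min at room temperature.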
Sm TGR inh: inhibitors of Schistosoma mansoni thioredoxin glutathione reductase | AID 485364 | Q962Y6 | Potency, µM (doses to about 114 µM), for the others: top-dose activity change, negative = inhibition, hits mostly inhibitors | purified TGR, DTNB reduction, TNB absorbance 405 nm | 360,000 tested, 3% active; note: nearly all actives have a fitted effect of over 60% in size
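First, TGR (20 nM dispensed) and NADPH were mixed with compound. Second, a 15 min room-temperature incubation followed. Third, further NADPH and then DTNB were added to start the reaction. Finally, TNB absorbance was monitored kinetically.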
AmpC detergent: AmpC beta-lactamase inhibition with detergent present. P00811. AmpC hydrolysis of nitrocefin, absorbance 480 nm, 0.01% Triton. Potency, µM (series often up to 114 µM), for the others: at the highest dose activity change, negative = inhibition, most hits filed as inhibitors. 370,000 tested, 0.041% active. AID 485294;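 note: 0% = no-compound wells and -100% = no-enzyme wells; nearly all actives have a fitted effect of over 25% in size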
Target sequence (P00811 whole entry, looked up): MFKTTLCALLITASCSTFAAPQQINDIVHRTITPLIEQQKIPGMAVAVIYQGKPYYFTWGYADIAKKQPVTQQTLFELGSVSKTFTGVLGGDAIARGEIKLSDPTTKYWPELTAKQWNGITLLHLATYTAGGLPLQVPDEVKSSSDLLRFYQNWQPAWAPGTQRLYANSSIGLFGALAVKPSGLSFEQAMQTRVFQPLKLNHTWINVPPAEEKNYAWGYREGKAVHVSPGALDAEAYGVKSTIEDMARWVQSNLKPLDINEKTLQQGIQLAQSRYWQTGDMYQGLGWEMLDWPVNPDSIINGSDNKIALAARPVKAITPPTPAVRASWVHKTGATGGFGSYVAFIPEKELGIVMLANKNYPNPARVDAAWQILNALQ
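20 mM phosphate pH 7.0 + 0.01% (detergent screen) or 0.0001% Triton X-100; 5.3 nM AmpC reagent; cpd preinc 15 min RT; nitrocefin (800 uM stock) to start; A480 q20 s × 4 min; Activity was normalised to no-enzyme and no-compound control wells.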
AmpC no deterg: blocks E. coli AmpC beta-lactamase in detergent-free assay; P00811; AmpC nitrocefin hydrolysis, absorbance 480 nm, 0.0001% Triton; Potency, µM (series often up to 57.1 µM), for inactives: at the top dose activity change, negative = inhibition, most hits filed as inhibitors; 330,000 tested, 0.52% active; AID 485341;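 note: plate controls were no compound for no effect and no enzyme for full effect; nearly all actives have a fitted effect of over 20% in size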
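AmpC (5.3 nM in the dispensed reagent) in 20 mM phosphate pH 7.0 with 0.01% (detergent screen) or 0.0001% Triton X-100 was preincubated with compounds for 15 min at room temperature. Nitrocefin was then added from an 800 uM solution, and hydrolysis was followed at 480 nm.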
FMDV antiviral: foot and mouth disease virus antiviral activity | AID 1159524 | Potency, µM (doses to about 57.9 µM), without a hit: at the top dose activity change, negative = inhibition, hits mostly inhibitors | FMDV antiviral cell-based qHTS | 410,000 tested, 1.2% active; calls by dose curve; tested in HEK293T cells; note: read-out not given here; nearly all actives have a fitted effect of over 45% in size
* marks the source's active call; other numbers are inactive results; ? = inconclusive; / = not tested or not shown. Unless noted, calls come from the whole dose curve; as a rule, active = well fitted curve in the direction sought with a large enough effect; inconclusive = small, poorly fitted or top-dose-only effect, or another doubt; inactive = no such curve, though single readings can be large; an effect the other way counts as inactive or inconclusive. Unless noted, % is set by controls: 0 for no effect and ±100 for the full control effect; potency is the fitted concentration of half-maximal effect.

SMILES | AMA1 RON2 block | Sm TGR inh | AmpC detergent | AmpC no deterg | FMDV antiviral
Cc1ccc(NC(=O)Cc2ccc(-n3c(C)nc4cccnc43)cc2)cc1C | / | -10.9% | ? | / | ?
O=c1[nH]c(=O)n(-c2ccccc2F)c(O)c1/C=C1\C=Nc2ccccc21 | -6.1% | -32.9% | 5.0% | -16.9% | ?
CN1C(=O)Cc2cc(S(=O)(=O)CCC(=O)Nc3cccc(C(F)(F)F)c3)ccc21 | / | 0.8% | -0.5% | / | -7.4%
COc1ccc(Nc2cc(C(=O)NCc3ccccc3)c3ccccc3n2)cc1 | / | -2.5% | -8.7% | / | 4.8%
CC(C)Cc1cc(C(=O)Nc2cccnc2)no1 | -9.6% | -1.2% | ? | -5.0% | 40.3%
CCOC(=O)C1CCC(CN(Cc2cccc(Br)c2)S(=O)(=O)c2ccc(C)cc2)CC1 (centres undefined) | / | 3.1% | -6.9% | / | -25.5%
O=c1c2ccccc2c(=O)n(-c2ccccc2)n1CCCCBr | -3.1% | / | / | / | -9.5%
CCOC(=O)C1CCCN(C(=O)c2cc3nc(-c4ccc5c(c4)OCO5)cc(C(F)(F)F)n3n2)C1 (centres undefined) | 5.0% | 11.5% | 1.7% | -4.4% | 35.5µM*
CCc1nn2c(=O)cc(COC(=O)CNC(=O)COc3ccc(C)cc3)nc2s1 | / | 13.8% | -2.3% | / | -26.8%
COCCn1c(C)cc(C(=O)COc2ccc(C)nc2[N+](=O)[O-])c1C | 7.7% | -23.7% | -0.8% | -1.8% | 3.55µM*
Cc1ccc(NC(=O)c2ccc3snnc3c2)cc1Cl | / | -3.0% | 17.7% | / | 19.9%
C[n+]1cccc(C2C(C#N)=C(N)Oc3c2ccc2ccccc32)c1 (centres undefined) | 10.5% | 39.8µM* | -7.5% | 16.0% | 18.7%
CC1CCCCN1CC(=O)c1c[nH]c2ccccc12 (centres undefined) | 0.0% | -30.6% | 0.0% | -16.6% | 3.7%
COc1cccc2c(=O)n(CC(=O)Nc3ccccc3)ccc12 | -4.4% | 17.0% | -10.9% | 50.1µM* | 3.3%
COc1ccccc1CCNC(=O)C(=O)NCC(c1ccco1)S(=O)(=O)c1cccs1 (centres undefined) | / | 17.8µM* | 0.2% | / | 0.0%
O=C(c1cccc(F)c1)N(Cc1cc2cc3c(cc2nc1N1CCOCC1)CCC3)CC1CCCO1 (centres undefined) | / | / | / | / | -14.3%
Cn1c(CCNC(=O)C2CC23CCN(C(=O)C2=CCCC2)CC3)nc2ccccc21 (centres undefined) | / | / | / | / | -0.9%
O=C(c1ccccc1-n1cccn1)N1CCOc2ccc(CN3CCOCC3)cc2C1 | / | / | / | / | -4.0%
NNC(=O)c1sc2cc(C(F)(F)F)cnc2c1-c1cccs1 | 62.5% | 10.6% | 2.6% | -28.1% | 3.7%
C=CCNC(=O)c1c(N)n(Cc2ccco2)c2nc3ccccc3nc12 | 80.3% | 44.7µM* | -17.1% | 17.3% | -26.5%
O=C(/C=C/c1ccc(Br)o1)NCCCN1CCOCC1 | 9.9% | 4.47µM* | 2.2% | -13.2% | 15.7%
CCOC(=O)Cc1csc(NC(=O)c2ccc(N3CCOCC3)cc2[N+](=O)[O-])n1 | -24.8% | -14.4% | -2.2% | -0.9% | 17.8µM*
COCCNC(=O)c1c(NC(=O)c2ccco2)n(Cc2ccccc2)c2nc3ccccc3nc12 | 61.6% | 25.1µM* | 2.9% | -3.4% | -7.2%
Cn1cccc1CNC(=O)Nc1ccccc1 | -24.1% | -24.5% | -3.2% | -12.9% | 91.6%
CC(C)(C)CN1CCNC(=O)C1CC(=O)NCCc1ccccc1F (centres undefined) | -5.8% | 50.1µM* | -4.3% | 36.9% | -6.6%
SMILES | AMA1 RON2 block | Sm TGR inh | AmpC detergent | AmpC no deterg | FMDV antiviral
COCCNC(=O)c1ccc(CS(=O)(=O)c2ccccc2OC)o1 | -5.3% | 31.6µM* | 2.2% | -4.0% | -1.2%
CCCCN=C1NN=C(c2cc3ccccc3o2)CS1 | 88.1% | -3.4% | -7.7% | 14.1µM* | 43.9%
COc1ccc(C[C@H]2CN3C(=NC[C@@H]3C)N2CCNC(=O)CCC2CCCCC2)cc1 | -3.8% | 15.8µM* | -1.8% | 24.2% | -7.4%
O=C(/C=C/Nc1ccccc1Br)c1ccccn1 | -1.1% | 0.2% | -7.1% | / | 2.24µM*
Oc1ccc(-c2nc3c4c(ncn3n2)-c2ccccc2CC42CCCC2)cc1 | -4.5% | 0.2% | 2.9% | -26.4% | 25.1µM*
FC(F)(F)c1cc(Cc2nc3ccccc3n2C(CCc2ccccc2)c2nc3ccccc3[nH]2)cc(C(F)(F)F)c1 (centres undefined) | 0.7% | / | / | / | -10.9%
CCC1CN(CCNC(=O)c2cc3ccccc3oc2=O)Cc2cc(OC)ccc2O1 (centres undefined) | / | / | / | / | -1.3%
O=C(/C=C/c1ccc(Cl)cc1)NCCCN1CCOCC1 | -9.9% | -25.1% | -13.7% | 1.0% | -15.2%
O=C(CCN1C(=O)/C(=C\c2ccco2)SC1=S)Nc1ccc(C(=O)O)c(O)c1 | -5.6% | 17.8µM* | ? | -56.8% | 13.8%
COC(=O)c1ccccc1NC1c2ccccc2C(=O)N1c1cccnc1 (centres undefined) | 46.9% | -0.9% | ? | 7.08µM* | -3.5%
COc1cc(-c2cnc3ccccc3c2)cc2c1OCCN(C(=O)CCn1nc(C)cc1C)C2 | / | / | / | / | -9.5%
O=C1C(Cl)=C(Nc2ccccc2O)C(=O)N1CCc1ccccc1 | -7.9% | 28.2µM* | -15.5% | -20.7% | 17.5%
Cc1cc2oc(=O)cc(C)c2cc1NC(=O)CCl | 5.5% | 12.6µM* | 2.5% | -16.2% | ?
C[C@H]1CN=C2N(CCNC(=O)CCC3CCCCC3)[C@H](Cc3ccc(O)cc3)CN21 | -6.2% | -27.3% | 6.1% | -16.7% | -11.5%
CC(C)(C)OC(=O)N(CCc1ccccc1)Cc1ccc(OCc2cccc(NC(=O)C3CC3)c2)cc1 | -5.6% | / | / | / | 22.4µM*
CC(=O)Nc1ccccc1-c1nc2ccccc2n(CC(=O)Nc2cccc(C(F)(F)F)c2)c1=O | / | -7.4% | -3.3% | / | -5.3%
CCc1c(C)n([O-])c2c([n+]1=O)CCC2 | -5.4% | 3.2% | ? | -6.4% | -10.9%
O=C(Nc1cc(Sc2ccccn2)cc([N+](=O)[O-])c1)c1ccc([N+](=O)[O-])cc1 | -3.5% | -27.0% | -12.7% | ? | 22.4µM*
O=C(NCc1cccc(Cl)c1)NCc1noc2ccccc12 | / | 3.7% | 12.9% | / | 12.2%
CC(OC(=O)c1ccc2ccccc2c1)C(=O)N(C)Cc1ccccc1 (centres undefined) | 3.6% | 0.0% | -3.4% | 19.5% | -21.1%
COc1ccccc1Cn1ccn(Cc2c(F)cccc2Cl)c(=O)c1=O | / | 8.0% | 2.6% | / | 33.9%
CC(C)C(=O)Nc1ncc(Cc2ccccc2Cl)s1 | 2.7% | 3.4% | 5.6% | -12.7% | -0.4%
COc1ccc(CNC(=O)CSCc2nc(-c3ccccc3C)oc2C)cc1 | / | 3.9% | -0.5% | / | 4.5%
O=c1[nH]c2ccccc2c(O)c1SCCO | 2.3% | 12.7% | 4.5% | -17.0% | -6.8%
